Assay results as given in PubChem BioAssay.
Calls of active or inactive are those of the source.

Experiments:
[1] = compound effects on lung adenocarcinoma cell viability – A549, calcein-AM fluorescence, 48 h, basal, profiling panel (AID 1162); conditions: higher = more signal; further: test concentration not given here
[2] = compound effects on differentiated 3T3-L1 adipocyte viability – cell-based, 3T3-L1 adipocytes, calcein-AM fluorescence, 48 h, basal, profiling panel (AID 1163); conditions: 3T3-L1 adipocytes viability, higher = more signal; further: test concentration not given here
[3] = compound effects on hepatocellular carcinoma cell viability – HepG2, calcein-AM fluorescence, 48 h, basal, profiling panel (AID 1164); conditions: higher = more signal; further: test concentration not given here
[4] = compound effects on multiple myeloma cell viability – MM1S, calcein-AM fluorescence, 48 h, basal, profiling panel (AID 1165); conditions: higher = more signal; further: test concentration not given here
[5] = calcein-AM signal in unstimulated myeloma cells – cell-based, calcein-AM fluorescence, 48 h, PK04 Diversity Set, profiling panel (AID 1166); conditions: RPMI8226 myeloma viability, higher = more signal;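 further: cells grown under basal conditions without added stimulus; test concentration not given here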
[6] = JC-1 mitochondrial signal, unstimulated HepG2 cells – cell-based, JC-1 fluorescence, 24 h, 100 nL compound, profiling panel (AID 1167); conditions: HepG2 mitochondrial potential, higher = more signal; further: test concentration not given here
[7] = JC-1 mitochondrial signal, unstimulated adipocytes – cell-based, JC-1 fluorescence, 3T3-L1 adipocytes, 24 h, 100 nL compound, profiling panel (AID 1168); conditions: JC-1 mitochondrial fluorescence, higher = more signal, called active from +8 up or from −8 down; further: test concentration not given here
[8] = JC-1 mitochondrial signal, unstimulated myeloma cells – cell-based, JC-1 fluorescence, RPMI8226, 24 h, 100 nL compound, profiling panel (AID 1169); conditions: JC-1 mitochondrial potential fluorescence, higher = more signal; further: test concentration not given here
[9] = JC-1 mitochondrial signal, unstimulated MM1S myeloma – cell-based, JC-1 fluorescence, 24 h, 100 nL compound, profiling panel (AID 1170); conditions: MM1S mitochondrial potential, higher = more signal; further: test concentration not given here
[10] = resazurin metabolic signal in A549 cells – cell-based, resazurin fluorescence, 24 h, PK04 Diversity Set, profiling panel (AID 1171); conditions: A549 viability, higher = more signal, called active from +8 up or from −8 down; further: test concentration not given here
[11] = resazurin metabolic signal in HepG2 cells – cell-based, resazurin fluorescence, 24 h, PK04 Diversity Set, profiling panel (AID 1172); conditions: HepG2 viability, higher = more signal; further: test concentration not given here
[12] = budding yeast growth changes without added modifier – OD600, strain BY4716, 24 h, basal condition, primary screen (AID 1173); conditions: S. cerevisiae BY4716 growth, OD600, 24 h; higher = more signal, called active from +8 up or from −8 down
[13] = viability profiling in MM1S myeloma cells – cell-based, resazurin fluorescence, basal, 24 h, PK04 Diversity Set, profiling panel (AID 1174); conditions: higher = more signal, called active from +8 up or from −8 down; further: test concentration not given here
[14] = target: Dihydroorotate dehydrogenase (quinone), mitochondrial (Plasmodium falciparum (isolate 3D7)) (UniProt Q08210); assay: inhibition of P. falciparum DHODH – biochemical, C-terminal His tag, absorbance 600 nm, primary screen (AID 1175); conditions: PfDHODH enzyme, DCIP absorbance 600 nm; higher = more signal, called active from +8 up or from −8 down;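 further: recombinant parasite enzyme with a five histidine tag at its C terminus; test concentration not given here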
Chain of Dihydroorotate dehydrogenase (quinone), mitochondrial (Plasmodium falciparum (isolate 3D7)) (Q08210 whole entry, looked up): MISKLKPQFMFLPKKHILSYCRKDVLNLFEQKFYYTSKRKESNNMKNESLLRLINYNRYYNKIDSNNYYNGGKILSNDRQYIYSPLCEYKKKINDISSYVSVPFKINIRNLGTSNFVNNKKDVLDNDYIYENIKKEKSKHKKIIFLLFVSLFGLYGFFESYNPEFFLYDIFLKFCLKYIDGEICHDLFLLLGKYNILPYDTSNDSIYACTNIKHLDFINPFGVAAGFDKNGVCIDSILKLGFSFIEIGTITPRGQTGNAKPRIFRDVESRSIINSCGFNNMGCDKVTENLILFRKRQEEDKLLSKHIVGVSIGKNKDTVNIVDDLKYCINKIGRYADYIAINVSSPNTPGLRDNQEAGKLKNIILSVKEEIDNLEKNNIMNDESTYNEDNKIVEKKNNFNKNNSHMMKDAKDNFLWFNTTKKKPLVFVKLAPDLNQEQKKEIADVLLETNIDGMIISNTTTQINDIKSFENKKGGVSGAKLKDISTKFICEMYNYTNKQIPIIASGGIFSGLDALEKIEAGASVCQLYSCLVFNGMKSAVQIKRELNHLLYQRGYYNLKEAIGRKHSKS

[15] = growth modulation of vineyard yeast isolate – strain RM11-1a, OD600, basal, 24 h, primary screen (AID 1177);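 further: cultures grown under basal conditions with no added stressor; test concentration not given here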; conditions: S. cerevisiae RM11-1a growth, OD600, 24 h; higher = more signal, called active from +8 up or from −8 down
[16] = growth of efflux-deficient E. coli DRC39 – strain DRC39, OD650, 24 h, E. coli filamentation inducers, primary screen (AID 1178);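 further: growth measured as culture turbidity by optical density at 650 nm; test concentration not given here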; conditions: E. coli DRC39 acrAB, higher = more signal, called active from +8 up or from −8 down
[17] = growth of efflux-deficient E. coli DRC39 – strain DRC39, OD650, 48 h, E. coli filamentation inducers, primary screen (AID 1179);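 further: screen aims at cell division blockers that make cells filament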; conditions: E. coli DRC39 delta-acrAB growth, higher = more signal, called active from +8 up or from −8 down
[18] = viability profiling in RPMI8226 myeloma cells – cell-based, resazurin fluorescence, basal, 24 h, PK04 Diversity Set, profiling panel (AID 1180); conditions: higher = more signal;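 further: RPMI8826 multiple myeloma cell line at 5000 cells per well; test concentration not given here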
[19] = target: E3 ubiquitin-protein ligase XIAP (Homo sapiens) (UniProt P98170); assay: small molecules binding XIAP protein – biophysical, small-molecule microarray, fluorescence 635 nm, primary screen (AID 1181); conditions: higher = more signal;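 further: score merges 667 nm emission and signal to noise over triplicate slides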
Chain of E3 ubiquitin-protein ligase XIAP (Homo sapiens) (P98170 whole entry, looked up): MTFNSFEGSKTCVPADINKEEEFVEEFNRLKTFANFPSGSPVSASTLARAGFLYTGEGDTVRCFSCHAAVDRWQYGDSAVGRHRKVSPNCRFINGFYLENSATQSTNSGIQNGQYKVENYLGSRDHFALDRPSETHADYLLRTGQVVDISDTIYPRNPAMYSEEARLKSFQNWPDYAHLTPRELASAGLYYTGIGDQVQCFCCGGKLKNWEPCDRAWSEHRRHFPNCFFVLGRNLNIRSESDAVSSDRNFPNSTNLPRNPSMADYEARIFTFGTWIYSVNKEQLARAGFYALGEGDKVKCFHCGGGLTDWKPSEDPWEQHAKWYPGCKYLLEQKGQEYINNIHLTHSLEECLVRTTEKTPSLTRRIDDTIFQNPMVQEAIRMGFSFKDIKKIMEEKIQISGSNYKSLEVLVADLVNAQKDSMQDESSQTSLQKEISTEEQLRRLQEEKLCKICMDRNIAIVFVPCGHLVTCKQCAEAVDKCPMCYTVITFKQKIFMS

Compound | z-score [1] | z-score [2] | z-score [3] | z-score [4] | z-score [5] | z-score [6] | z-score [7] | z-score [8] | z-score [9] | z-score [10] | z-score [11] | z-score [12] | z-score [13] | composite z-score [14] | z-score [15] | z-score [16] | z-score [17] | z-score [18] | composite z-score [19]
CC(C)CNC(=O)[C@@]1(C)c2ccccc2C(=O)N(Cc2ccc(OC(F)(F)F)cc2)[C@H]1c1ccc(CO)cc1 | 1.69 | 1.68 | 0.65 | -0.249 | -0.358 | 3.03 | -0.481 (inactive) | 0.862 | 1.38 | 1.32 (inactive) | 0.518 | -1.51 (inactive) | 1.88 (inactive) | 0.329 (inactive) | -0.229 (inactive) | 0.726 (inactive) | 0.152 (inactive) | 1.75 | 0.149
C[C@@H]1CC[C@H]2C(=O)N3[C@@H](CC[C@@H](C)[C@@H]3c3cccc(N4CCOCC4)c3)C(=O)N2[C@H]1c1cccc(N2CCOCC2)c1 | 0.197 | 1.3 | -0.894 | 0.467 | -0.267 | 1.03 | 0.543 (inactive) | -0.685 | 0.713 | 1.05 (inactive) | 0.728 | -0.0109 (inactive) | 1.04 (inactive) | 0.148 (inactive) | 1.35 (inactive) | 0.203 (inactive) | 0.202 (inactive) | 1.39 | -0.165
C/C(=N\O)C(=O)NCCCCCNC(=O)OCc1ccccc1 | 1.3 | 0.895 | 0.206 | 0.476 | 0.239 | 1.09 | 0.334 (inactive) | -0.561 | 1.24 | 0.707 (inactive) | 1.09 | -2.13 (inactive) | -0.158 (inactive) | -0.4 (inactive) | -0.608 (inactive) | 2.59 (inactive) | 1.43 (inactive) | 0.73 | -0.258
CCCC/C=C/[C@H]([C@@H](O)Cc1ccccc1)N(CC#Cc1ccccc1)Cc1ccccc1Br | 1.44 | -0.0982 | 0.632 | 0.558 | 0.0649 | 0.427 | 0.519 (inactive) | -0.462 | -0.435 | 2.84 (inactive) | 1.65 | -1.44 (inactive) | 0.579 (inactive) | 0.197 (inactive) | 0.994 (inactive) | 2.75 (inactive) | 1.19 (inactive) | 0.788 | -0.039
CCCNC(=O)[C@@H]1c2ccccc2C(=O)N(Cc2cc(F)cc(C(F)(F)F)c2)[C@H]1c1ccc(CO)cc1 | 1.68 | 1.18 | -0.0223 | 0.168 | 0.563 | 2.07 | -0.31 (inactive) | 0.693 | 0.607 | 1.54 (inactive) | 0.527 | -1.69 (inactive) | 0.919 (inactive) | -0.0769 (inactive) | -1.41 (inactive) | 1.4 (inactive) | 0.576 (inactive) | 1.72 | -0.129
CO[C@H]1O[C@H](CO)[C@@H](OC(=O)Nc2ccccc2)[C@H](OC(=O)Nc2ccc3c(c2)OCO3)[C@@H]1OC(=O)Nc1ccc2c(c1)OCO2 | 0.307 | 0.85 | 0.17 | -1.51 | -0.735 | -0.493 | 2.84 (inactive) | 0.105 | 0.327 | -0.429 (inactive) | -0.667 | -0.0273 (inactive) | 0.238 (inactive) | -0.167 (inactive) | 1.21 (inactive) | 1.84 (inactive) | 0.228 (inactive) | -0.365 | 0.136
C=CCNC(=O)[C@H]1[C@@H]2C(=O)O[C@@H](c3ccccc3)[C@@H](c3ccccc3)N2[C@@H](c2ccc(O)cc2)[C@]12C(=O)Nc1ccc(C#CCNC(N)=O)cc12 | 0.294 | 0.57 | -0.348 | -0.778 | -0.144 | -0.0995 | -0.0287 (inactive) | 0.424 | 0.716 | 0.999 (inactive) | 0.435 | -0.558 (inactive) | 0.476 (inactive) | -0.438 (inactive) | -0.381 (inactive) | 0.574 (inactive) | 0.771 (inactive) | 0.917 | 0.0223
COc1ccc([Si](C)(C)[C@H]2[C@H](CCO)O[C@@]3(C(=O)N(Cc4ccccc4)c4ccc(N5C(=O)c6cccc7cccc5c67)cc43)[C@@H]2C)cc1 | 0.318 | 0.535 | -2.11 | -1.02 | -3.03 | 1.63 | 2.08 (inactive) | -0.815 | -0.923 | -1.46 (inactive) | 0.175 | 0.432 (inactive) | -2.33 (inactive) | 0.386 (inactive) | 4.08 (inactive) | 2.4 (inactive) | 2.17 (inactive) | -2.04 | -0.0473
C=CC[C@]1(C(=O)NCC(O)CO)N=C(c2ccc(OCCCO)cc2)O[C@H]1c1ccccc1 (some centres undefined) | 0.495 | 0.991 | 0.417 | -0.176 | 0.213 | -0.0851 | -0.386 (inactive) | -0.895 | 0.334 | 0.912 (inactive) | 0.766 | -1.49 (inactive) | 0.776 (inactive) | -0.537 (inactive) | -1.07 (inactive) | 1.44 (inactive) | 0.199 (inactive) | 1.01 | -0.0102
O=C1OCC=C[C@H]2OC34C=CCN(Cc5ccccc5)C(=O)[C@H]3N(CCCCCO)C(=O)[C@@H]4[C@@H]12 (some centres undefined) | 0.16 | 2.65 | -0.566 | -0.231 | -0.166 | 0.00385 | 1.45 (inactive) | 1.27 | 1.72 | -0.208 (inactive) | -0.399 | -0.693 (inactive) | 0.238 (inactive) | -0.0022 (inactive) | -0.512 (inactive) | 1.77 (inactive) | 1.22 (inactive) | 0.58 | 0.101
CSCC[C@@H]1NC(=O)CC=C[C@@H](C)COC(=O)[C@H](CCSC)NC(=O)CC=C[C@@H](C)COC1=O | 0.364 | 1.7 | 0.0574 | 0.0493 | 0.0542 | 0.79 | 0.647 (inactive) | 0.508 | 0.388 | 0.376 (inactive) | 0.413 | -1.37 (inactive) | 0.94 (inactive) | 0.576 (inactive) | -1.46 (inactive) | -0.251 (inactive) | -0.407 (inactive) | 0.613 | -0.243
